Results filed as inconclusive are left out. Where a call stands in place of a potency, no number is given. Calls of active or inactive are those of the source. The call rests on the fitted dose curve; in most records, active means well fitted inhibition curve with a large enough effect; inconclusive means small, poorly fitted or top-dose-only effect; inactive means no such curve, though single readings can be large or run the other way.
Assay: Acumen qHTS Assay for Inhibitors of the mTORC1 Signaling Pathway in WT MEF Cells: Hit Validation; further: nearly all actives have a fitted effect of over 60% in size
Settings: Acumen imaging; series mostly up to 37.3 µM
From the text: The mammalian target of rapamycin (mTOR) is an intracellular serine/threonine kinase Aberrant regulation of mTOR signaling plays a causative role in a number of human diseases, including cancer, benign tumors such as lymphangioleiomyomatosis (LAM) and Tuberous Sclerosis Complex (TSC), and metabolic diseases such as diabetes and obesity. This project aims to identify inhibitors of ribosomal protein S6 (rpS6) phosphorylation. The phosphorylation of rpS6 is a key event downstream of mTOR activation. The assay uses a phospho-specific antibody of phospho-rpS6 to detect inhibitors of mTOR activation. Mutations in the Tsc1 and Tsc2 genes are the underlying genetic lesions responsible for TSC, causing constitutive activation of the mTORC1 pathway and leading to profound effects on cell metabolism. Aberrant metabolism in cancer has recently received significant attention as a target to develop therapeutic agents in the treatment of cancer.1 As Tsc2-/- cells have lost the ability to respond to energy and growth factor deprivation, these cells are unable to properly down regulate cellular biosynthetic processes in response to metabolic stress, and are thus extremely sensitive to glucose deprivation-induced death.2 A central goal of this project is to explore the unique cell survival and metabolic properties of cells with Tsc1 or Tsc2 by screening for compounds that selectively target the Tsc2-/- MEFs by screening both Tsc2-/- and WT MEF cell lines. We hope to better understand these aspects of TSC physiology in order to exploit them for therapeutic benefit.
NIH Molecular Libraries Probe Production Centers Network [MLPCN]
NIH Chemical Genomics Center [NCGC]
Assay Submitter (PI): Blenis, John; Harvard University
For quantitative high throughput analysis of mTORC1 signaling, we developed a cell-based assay for immuno-fluorescence based detection of rpS6 phosphorylation on the Acumen Explorer that will be used a platform for the primary small molecule screen. Mouse embryonic fibroblasts (MEFs) are cultured in 1536-well plates using DMEM + 10% FBS. Twenty-four hrs after plating, test compounds (solubilized in DMSO) are delivered and incubated with the cells for 24 hrs at 37 degree Celsius. Following the incubation, media with compound is aspirated and the cells are fixed in 4% paraformaldehyde (PFA) containing PBS + 0.2% TX-100. Next, PFA is aspirated, cells are washed two times with PBS plus 0.2% TX-100 and the cells are blocked for 1 hr at room temperature (blocking buffer: LiCOR Blocking Buffer plus 0.2% TX-100). This is followed by aspiration and staining with Alexa-488 conjugated-phospho-rpS6 Ser235/236 antibody for 2 hours at room temperature (Cell Signaling Technology # 4803, 1:50 dilution in blocking buffer). Cells are washed two times with PBS plus 0.2% TX-100, and stained with 10 uM propidium iodide (PI) for 20-25 minutes for cell number measurement (1:500 dilution of Hoescht staining is also added for IN Cell imaging). The plates are scanned on the Acumen Explorer laser scanning instrument (TTP Labtech) using the 488nm laser for simultaneous excitation of the Alexa-488 and PI. […] Fluorescence emission from the PI stain is selected using a 575-640 nm band pass filter. The normalized phospho-S6 staining is calculated as the ratio of the integrated Alexa 488 intensity divided by the integrated PI intensity for the single concentration rapamycin control (7.5 nM) and DMSO columns. […] Inhibition of the pathway is defined based on the normalized phospho-S6 intensity in rapamycin treated cells. Active cells are defined as those with a normalized phospho-S6 staining above this threshold, and each treatment is reported as the % positive cells in the well, where thresholds are defined by selecting wells with the highest and lowest signal and differentiating between the % non-active and % active populations. In addition to the pathway specific phospho-S6 endpoint, the number of PI stained cells from the Acumen is recorded as a measure of cell viability. […]
With CC(C)N(C(=O)Cn1cc(S(=O)(=O)Cc2ccc(Cl)cc2)c2ccccc21)C(C)C the Potency was “inactive”.
With O=C(CCCn1c(=O)c2ccccc2n(Cc2cccc(Cl)c2)c1=O)NCCc1ccc(Cl)cc1 the Potency was “inactive”.
With CC(C)c1ccc(C2Sc3ccccc3NC3=C2C(=O)c2ccccc23)cc1 (stereo not given) the Potency was “inactive”.
For CN(C)CCN(Cc1ccco1)C(=O)c1cc2c(s1)-c1ccccc1OC2, the Potency was “inactive”.
In the case of CCN(CC)CCn1c(=N)n(CC(O)COc2ccccc2C)c2ccccc21 (stereo not given), the Potency is reported as 11.7 µM (active).
In the case of COc1ccc(Cl)cc1NC(=O)CCCS(=O)(=O)c1nc(-c2ccc(OC)c(OC)c2)cc(C(F)(F)F)n1, the Potency is reported as 3.69 µM (active).
In the case of O=C(Nc1ccccc1)N(Cc1cccc(Cl)c1)c1ccccn1, the Potency is reported as “inactive”.
In the case of CS(=O)(=O)N(CC(=O)NCCc1ccccc1)c1cc(C(F)(F)F)ccc1Cl, the Potency is reported as “inactive”.
For COc1ccc2c(CNCCc3cccs3)c(C(=O)O)n(Cc3ccc(F)cc3Cl)c2c1, the Potency was “inactive”.
In the case of CCOc1ccc(NC(=O)c2sc3nc4c(cc3c2N)CCCCCC4)cc1, the Potency is reported as “inactive”.
In the case of Cc1ccc(S(=O)(=O)c2nnn3c2nc(NC2CCCCC2)c2sccc23)cc1C, the Potency is reported as “inactive”.
With CCCCN(C)C(=O)CSc1c2c(nc3ccc(Cl)cc13)CCCC2 the Potency was “inactive”.
With Cc1cc(C)c(-c2n[nH]c3c2C(c2ccccc2F)N(Cc2ccco2)C3=O)c(O)c1 (stereo not given) the Potency was “inactive”.
With Cc1cccc(Nc2nnc(-c3ccc(C)c(S(=O)(=O)N4CCN(C)CC4)c3)c3ccccc23)c1 the Potency was “inactive”.
In the case of Cc1cc(C)c(/C=C2\C(=O)Nc3ccccc32)[nH]1, the Potency is reported as “inactive”.
With COc1ccc(OCc2nc3c4c(-c5ccccc5)c(-c5ccccc5)oc4ncn3n2)cc1 the Potency was “inactive”.
In the case of CCCCOc1cccc(C(=O)N2CCN(CCc3ccncc3)CC2)c1, the Potency is reported as “inactive”.
For CCOc1cc(CNCCSc2nnnn2C)cc(Cl)c1OCc1ccc(Cl)cc1, the Potency was “inactive”.
With CCCCS(=O)(=O)c1nc(-c2ccc(Br)cc2)cc(-c2ccccc2)c1C#N the Potency was 5.21 µM (active).
For CCOc1ccc(CC(=O)NC2CC(=O)N(c3ccc4c(c3)OCCO4)C2)cc1 (stereo not given), the Potency was “inactive”.
In the case of COc1ccc2nc(NC(=O)c3nc(S(=O)(=O)Cc4ccccc4F)ncc3Cl)sc2c1, the Potency is reported as 13.1 µM (active).
For Cc1nn(C(C)C(=O)NC2CCCCC2)c(=O)c2c1sc1ccccc12 (stereo not given), the Potency was “inactive”.
For CCN1C(=O)c2ccccc2Sc2ccc(NC(=O)Cc3ccc(OC)cc3)cc21, the Potency was “inactive”.
With CCc1ccc(NC(=O)Cn2c(=O)n(-c3ccc(OC)cc3)c(=O)c3ccc(C(=O)NCc4ccc(C)cc4)cc32)cc1 the Potency was 10.4 µM (active).
In the case of CCN1CCN(C(=O)Cn2ncc3c4ccccc4n(Cc4c(C)cc(C)cc4C)c3c2=O)CC1, the Potency is reported as 5.21 µM (active).
In the case of CCN(CC)CCNC(=O)c1ccc(Cn2c(=O)c3cccn3c3cccnc32)cc1, the Potency is reported as “inactive”.
In the case of O=C(/C=C/c1ccco1)Nc1ccc(Cl)c(-c2nc3cc(Cl)ccc3o2)c1, the Potency is reported as “inactive”.
In the case of Cc1ccc(C)c(N2CCN(CCCNC(=O)c3nnc(Cc4ccc(F)cc4Cl)o3)CC2)c1, the Potency is reported as “inactive”.
With COc1ccc(NC(=O)CSc2nc3ccccc3nc2N2CCC(C)CC2)cc1 the Potency was “inactive”.
For CCCCS(=O)(=O)c1oc(-c2ccc(F)cc2)nc1S(=O)(=O)c1ccc(C)cc1, the Potency was 5.21 µM (active).
For Cc1cc(C)cc(C(=O)Nc2ccc(-c3nc4ncccc4o3)cc2)c1, the Potency was “inactive”.
For COc1ccc(NC(=O)c2c(NC(=O)COc3ccccc3)sc3c2CCC(C)C3)cc1 (stereo not given), the Potency was “inactive”.
For CCOc1ccc(C(=O)NCCc2sc(-c3ccc(C)cc3)nc2C)cc1, the Potency was “inactive”.
In the case of CC(C)(C)c1ccc(C2NC(=O)c3n[nH]c(-c4cccs4)c32)cc1 (stereo not given), the Potency is reported as “inactive”.
With CCOc1ccc(CCNC(=O)CCc2c(C)nc3cc(-c4ccccc4OC)nn3c2C)cc1 the Potency was “inactive”.
For CCN(CC)CCCNc1sc(S(=O)(=O)c2ccccc2)nc1S(=O)(=O)c1ccc(Cl)cc1, the Potency was 16.5 µM (active).
With O=C(Cn1c(=O)c2ccccc2n(CC(=O)Nc2ccc(Cl)cc2)c1=O)NCCc1ccccc1 the Potency was 14.7 µM (active).
With Nc1c(C(=O)NCc2ccccc2)nnn1Cc1cccc(Br)c1 the Potency was 13.1 µM (active).
With CCc1ccc(C(=O)CC2(O)C(=O)N(CCc3ccccc3)c3ccc(Cl)cc32)cc1 (stereo not given) the Potency was “inactive”.
For CN(CCCNC(=O)c1cc2c(Cl)nc3ccccc3c2s1)Cc1ccccc1, the Potency was “inactive”.
Potency means the concentration at half of the fitted maximal effect.
